Screening data (PubChem BioAssay)
Compounds with a hit are over-represented: about 21% of the library has one in this group of screens.
Pf growth 48h: P. falciparum growth inhibition at 48 hours (one generation); P. falciparum luciferase growth in erythrocytes, 48 h; Potency, µM (top dose mostly 28.7 µM), for inactives: at the highest dose activity change, negative = inhibition, most hits filed as inhibitors; 310,000 compounds, 5.9% hits; AID 504832; also: potency is read from the fitted curve at half-maximal effect; % is scaled to controls: 0 for no effect and ±100 for the full control effect
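Compounds are pin-transferred into medium, infected erythrocytes (2% hematocrit, 0.1% parasitemia final) are added, and plates sit one parasite generation at 37 C in 5% CO2. Detection reagent is then added and luminescence measured.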
HCMV antiviral: blocks human cytomegalovirus replication | HFF cells, HCMV-luciferase reporter, 72 h; active compounds read low | activity change, negative = inhibition, % at 57.5 µM | 410,000 compounds, 4.5% hits | AID 1259415; in the data active = activity change below about -60%; inconclusive = no clear call, values can overlap the other calls; inactive = above about -39%; also: % is scaled to controls: 0 for no effect and ±100 for the full control effect
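Cell-based, HFFs, 1000 cells/well, 16 h 37C; cpds in DMSO + HCMV-luc, MOI 1 PFU/cell; 72 h 37C; OneGlo luminescence after 5 min RT; norm. to buffer vs Salinomycin 10uM.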
Shiga toxin inh: Shiga toxin inhibition | Vero cells, Shiga toxin protein synthesis inhibition reporter | inhibition, % at 38.7 µM | 290,000 compounds, 9.2% hits; in the data active = inhibition mostly above about 28%, no sharp cut-off; inactive = mostly below about 43%; also: 0% is about no effect
Pf growth 96h: inhibits malaria parasite growth, 96 h. Potency, µM (highest dose often 28.7 µM), for inactives: at the top dose activity change, negative = inhibition, usual class: inhibitors. 320,000 compounds, 6.9% hits. P. falciparum luciferase reporter growth, 96 h; also: potency is read from the fitted curve at half-maximal effect; % is scaled to controls: 0 for no effect and ±100 for the full control effect
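Cell-based qHTS: luciferase-tagged P. falciparum in erythrocytes (2% hematocrit, 0.05% parasitemia final) incubated with compounds for 96 hours, 37 C, 5% CO2; luciferase detection reagent then added and luminescence measured.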
HCV inh: HCV inhibition. Huh7.5.1 HCVcc-Cre infection, luciferase reporter, 44 h. Potency, µM (series often up to 41.8 µM), without a hit: at the highest dose activity change, negative = inhibition, usual class: inhibitors. 340,000 compounds, 3.4% hits. AID 651820; also: potency is read from the fitted curve at half-maximal effect; % is scaled to controls: 0 for no effect and ±100 for the full control effect
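Luciferase read-out (15 sec integration) after a 15 min room-temperature substrate step quantifies HCVcc-Cre infection. Cells, 1,000 per well, had compound added 4 h post-plating, then virus at ~0.5 moi, and were cultured 44 h.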
Cycloheximide cs: affects cycloheximide protein synthesis inhibition readout, counter-screen; AID 2314; 300,000 compounds, 12% hits; max response, %; cell reporter, cycloheximide protein synthesis inhibition counterscreen; in the data active = max response mostly above about 13%, no sharp cut-off; inactive = mostly below about 14%; also: read at 38.3 µM for the half of the compounds with a filed dose; 0% is about no effect
* = called active by the depositor; ? = inconclusive; . = no result given. Unless noted, calls follow the shape of the dose curve; as a rule, active = well fitted inhibition curve with a large enough effect; inconclusive = small, poorly fitted or top-dose-only effect, or another doubt; inactive = no such curve, though single readings can be large or run the other way.

SMILES	Pf growth 48h	HCMV antiviral	Shiga toxin inh	Pf growth 96h	HCV inh	Cycloheximide cs
CC1=Nn2c(nc3sc4c(c3c2=O)CCCC4)SC1	59%	-11	57	200%	-16%	24*
CCCCC(=O)NC(c1ccc(OC)cc1)c1ccc2cccnc2c1O (stereo not drawn)	.	-98*	.	.	.	.
COc1cc(C(=O)Nc2ccc(C(=O)O)cc2)ccc1OC(C)=O	21%	?	-6	2.3µM*	9%	-1
Cc1nc2cc(-c3cccc(F)c3)nn2c(C)c1CCC(=O)N1CCC2(CC1)OCCO2	?	-38	2	?	-22%	-2
COc1cc(/C=C/c2cccc[n+]2C)ccc1OCC(=O)Nc1cccc(Cl)c1	0.93µM*	-70*	-9	-8%	-5%	3
Cc1oc(-c2ccccc2F)nc1CS(=O)(=O)CC(=O)N1CCOCC1	5%	-1	6	9.3µM*	1%	-8
OC(C#CCN1CCCC1)c1ccccc1 (stereo not drawn)	17%	29	14	.	23%	17
CCOc1ccc(-c2cc(C(=O)NCc3ccccc3Cl)c3ccccc3n2)cc1	.	1	.	.	.	.
COc1cc(/C=N/NC(=O)NC2CCCCC2)cc(OC)c1O	-3%	-4	14	-2%	-5%	-3
O=C(NC1CCN(C(=O)N2c3ccccc3Sc3ccccc32)CC1)c1ccccc1Cl	?	-37	-12	?	-10%	-3
CCOc1ccc(C(C)NC(=O)Cc2ccccc2)cc1OCC (stereo not drawn)	2.3µM*	-1	-4	2.1µM*	24%	-3
Cc1ccc(CNC(=O)Nc2cn(CC(C)C)c(=O)c3ccccc23)cc1	.	15	.	.	.	.
Clc1ccc2nc(C3CCN(Cc4ccccc4)CC3)[nH]c2c1	-20%	-27	-8	?	?	-3
Cc1sc2ncnc(NCC(O)c3ccc([N+](=O)[O-])cc3)c2c1C (stereo not drawn)	9.3µM*	-79*	-8	?	11µM*	-2
CSc1ccc(/C=N/NC(=O)C[n+]2ccccc2)cc1	?	.	-3	37%	11%	0
COc1ccccc1-c1ccc(SCc2cccc(C)c2)nn1	10µM*	?	29	12µM*	-7%	23*
COc1ccccc1-c1noc(-c2ccc(NCc3cccnc3)c([N+](=O)[O-])c2)n1	.	16	.	.	.	.
O=C(NC(=S)Nc1cccc(F)c1)c1cccc([N+](=O)[O-])c1	-32%	52	67*	38%	-21%	20*
CN(CC(=O)Nc1ccc(S(=O)(=O)N2CCCC2)cc1)Cc1c(F)cccc1Cl	-21%	-70*	5	13µM*	?	11
CCCCCCSc1cccc(-c2nc3cc(C)ccn3c2NC2CCCCC2)c1	9.3µM*	21	.	?	-3%	.
CCSc1c(C(=O)NC)ccc2c1C(=O)c1ccccc1C2=O	-9%	28	-15	15µM*	7%	-2
Cc1ccc(CNC(=O)CCCn2c(=O)c3ccccc3n(CC(=O)Nc3ccc(C)c(C)c3)c2=O)cc1	.	-1	.	.	.	.
CC(C)C(=O)OCC(=O)Nc1ccc(N=Nc2ccccc2)cc1	277%	116	46*	338%	1%	31*
C/C(=N\OC(=O)c1ccc(F)cc1)c1sc(-c2ccccc2)nc1C	79%	122	54	25%	19%	19*
CC(=O)n1cc(Nc2ccc([N+](=O)[O-])cc2)c2ccccc21	?	158	79	62%	-20%	15
SMILES	Pf growth 48h	HCMV antiviral	Shiga toxin inh	Pf growth 96h	HCV inh	Cycloheximide cs
C[C@H](CO)N1C[C@H](C)[C@@H](CN(C)S(=O)(=O)c2ccc(F)cc2)Oc2ccc(NC(=O)C3CC3)cc2C1=O	.	3	.	.	4%	.
O=C(NN1CC(C(=O)OCc2ccc(Br)cc2)CC1=O)c1ccccc1 (stereo not drawn)	1%	-7	-4	28%	2%	-1
C#Cc1ccc([C@@H]2C=C(C(=O)N3CCN(Cc4ccccc4)CC3)O[C@H](OCCCCO)C2)cc1	?	.	8	?	.	-2
O=c1c2ccccc2oc2ccc(C#CC3(O)CCCCC3)cc12	.	-35	.	.	?	.
O=C(NCCc1ccccc1)C1CCCN(C(=O)Nc2ccc(F)cc2)C1 (stereo not drawn)	-2%	-8	24	7%	?	-6
O=C1/C(=N\S(=O)(=O)c2cccs2)C([n+]2ccccc2)=C([O-])c2ccccc21	?	-66*	-4	?	6.3µM*	-5
Cc1sc2ncnc(Sc3ccccc3C(=O)Nc3ccc(C#N)cc3)c2c1C	10µM*	?	15	?	25µM*	-4
NS(=O)(=O)c1ccc(NC2=CC(=O)C(=O)c3ccccc32)cc1	?	50	-1	10µM*	16µM*	2
CC(C)(C)c1ccc(OCCC(=O)OCC(=O)N2c3ccccc3NC(=O)C2(C)C)cc1	16%	.	.	12%	22%	.
CCN(C(=O)Cn1c(=O)oc2cc(S(=O)(=O)N3CCCC3)ccc21)c1cccc(C)c1	.	-18	.	.	.	.
COc1cccc(-c2nn(-c3ccccc3)cc2CO)c1	99%	25	60*	.	-26%	33*
O=C(NC1CCC1)C1CCC(=O)N(Cc2cccc(F)c2)C1 (stereo not drawn)	5%	-1	-6	20%	14%	18
C#CCOCCOCCOCCNc1nc(N2CCN(C(=O)C([C@@H](C)CC)n3cc(C(N)COC(=O)C(F)(F)F)nn3)CC2)nc(N2CCN(C(=O)[C@H](CCC(=O)O)n3cc(C(N)CC(C)C)nn3)CC2)n1 (stereo partly drawn)	.	3	.	.	5%	.
O=C(O)c1cccc(-c2nc(-c3ccccc3C(F)(F)F)no2)c1	4.1µM*	.	.	?	.	.
COc1ccc(N(CC(=O)NCCSCc2ccccc2C)S(=O)(=O)c2ccccc2)cc1	?	?	-28	5.2µM*	?	2
COc1cc(SC)ccc1C(=O)OCC(=O)N1CC(=O)Nc2ccccc21	.	7	.	.	10µM*	.
CCc1cccc(N=c2c([N+](=O)[O-])nn(-c3ccc(Cl)cc3)n2O)c1	?	73	21	.	?	2
COC(=O)c1cccc(NC(=O)Nc2ccccc2OC)c1	70%	39	43*	33%	-23%	23*
O=C(CN(C(=O)c1csnn1)c1ccccc1Cl)NCCc1ccccc1	5%	1	4	12%	-7%	-5
CC(C)=CC(=O)Nc1ccccc1C(N)=O	11%	-74*	-8	-23%	11%	2
